In ChEMBL document CHEMBL3433997, “St. Jude Leishmania screening dataset” (2016):

Columns and labels:
Assay type in all cases: functional
[1] = target: Solute carrier family 2, facilitated glucose transporter member 1 (Homo sapiens) (UniProt P11166); assay: ST_JUDE_LEISH: Cytotoxicity at 2uM final concentration against transgenic Leishmania Mexicana promastigotes LmGLUT1 that are glucose transport deficient and complemented with the human glucose transporter GLUT1. Activity is measured by DNA content using SYBR green in vitro
Solute carrier family 2, facilitated glucose transporter member 1 (Homo sapiens), sequence (P11166 whole entry): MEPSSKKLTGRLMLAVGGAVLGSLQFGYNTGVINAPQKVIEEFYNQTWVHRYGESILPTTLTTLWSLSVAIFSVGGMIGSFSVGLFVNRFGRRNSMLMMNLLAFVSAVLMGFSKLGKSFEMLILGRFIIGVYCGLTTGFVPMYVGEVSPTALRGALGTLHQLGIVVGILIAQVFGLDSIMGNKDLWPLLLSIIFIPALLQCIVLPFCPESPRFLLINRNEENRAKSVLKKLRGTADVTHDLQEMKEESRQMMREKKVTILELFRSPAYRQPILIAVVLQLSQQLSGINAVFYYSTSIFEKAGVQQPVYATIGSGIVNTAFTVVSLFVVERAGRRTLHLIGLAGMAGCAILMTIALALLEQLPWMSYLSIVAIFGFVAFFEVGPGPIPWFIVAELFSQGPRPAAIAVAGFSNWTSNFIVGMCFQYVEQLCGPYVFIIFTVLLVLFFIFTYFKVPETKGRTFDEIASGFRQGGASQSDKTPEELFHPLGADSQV

[2] = target: Hexose transporter 1 (Plasmodium falciparum) (UniProt O97467); assay: ST_JUDE_LEISH: Cytotoxicity at 2uM final concentration against transgenic Leishmania Mexicana promastigotes LmPfHT that are glucose transport deficient and complemented with the Plasmodium falciparum hexose transporter. Activity is measured by DNA content using SYBR green in vitro
[3] = target: Glucose transporter (Leishmania mexicana) (UniProt O61059); assay: ST_JUDE_LEISH: Cytotoxicity at 2uM final concentration against transgenic Leishmania Mexicana promastigotes LmGT2 that are glucose transport deficient and complemented with the L. Mexicana glucose transporter 2. Activity is measured by DNA content using SYBR green in vitro

CN(Cc1cnc2nc(N)nc(N)c2n1)c1ccc(C(=O)N[C@H](CCC(=O)OC(C)(C)C)C(=O)N[C@@H](CCC(=O)OC(C)(C)C)C(=O)OC(C)(C)C)cc1
inhibition [1]: 2.25%
inhibition [2]: 1.59%
inhibition [3]: 3.05%

COC(=O)c1cc(C(O)CNC(C)CCCc2ccccc2)ccc1O (configuration not stated)
inhibition [1]: 0.96%
inhibition [2]: -0.05%
inhibition [3]: -0.85%

CCn1ccc2c(N3CCCCS3(=O)=O)cc(C(=O)N[C@@H](Cc3ccccc3)[C@H](O)CNC(C)(C)c3cccc(C(F)(F)F)c3)cc21
inhibition [1]: 0.44%
inhibition [2]: -1.1%
inhibition [3]: -1.56%

COc1ccc(Nc2nccc(NCCNC(=O)Nc3ccccc3F)n2)cc1
inhibition [1]: 2.23%
inhibition [2]: 3.75%
inhibition [3]: -0.4%

COc1ccc(-c2cnc3ccc(NCCCO)nn23)cc1OC
inhibition [1]: -0.63%
inhibition [2]: 0.58%
inhibition [3]: 1.14%

CSc1nc2nc(C)c(Cc3cccc(C(F)(F)F)c3)c(C)n2n1
inhibition [1]: 0.17%
inhibition [2]: 0%
inhibition [3]: -1.61%

CCCCCCn1c2c(c(=N)c3c1CCC3)CCC2
inhibition [1]: 86.4%
inhibition [2]: 85.9%
inhibition [3]: 83.1%

Clc1ccc(-n2cnc3c(Nc4ccc(Oc5ccccc5)cc4)ncnc32)cc1Cl
inhibition [1]: 1.38%
inhibition [2]: 1.39%
inhibition [3]: -1.22%

CCOc1c(C)cc(C(F)(F)F)cc1CNCCCNc1cc(=O)c2ccccc2[nH]1
inhibition [1]: 5.27%
inhibition [2]: 5.03%
inhibition [3]: 5.79%

CCOc1ccc(C(C)NC(=O)c2cc(Cl)ccc2OC)cc1OCC (configuration not stated)
inhibition [1]: -0.81%
inhibition [2]: 0.16%
inhibition [3]: -2.78%

CN(CCc1ccccn1)Cc1ccc(-c2ccc(-c3nc4ccccc4[nH]3)s2)cc1
inhibition [1]: -0.34%
inhibition [2]: -1.13%
inhibition [3]: -2.7%

CC(C)Sc1nc2c(c(=O)n1CCc1ccccc1)C1(CCCCC1)Cc1ccccc1-2
inhibition [1]: -1.26%
inhibition [2]: -1.14%
inhibition [3]: -0.83%

CCCC1N=C(N)N=C(N)N1c1ccc(C)c(C)c1 (configuration not stated)
inhibition [1]: -0.66%
inhibition [2]: -2.19%
inhibition [3]: -2.79%

O=C(c1cc(OC(F)(F)F)ccc1O)N1CCN(c2ccccc2)CC1
inhibition [1]: 5.08%
inhibition [2]: 4.52%
inhibition [3]: 7.06%

O=C(/C=C/c1ccc(Cl)c(Cl)c1)N1CCC(NCc2ccc3[nH]ccc3c2)CC1
inhibition [1]: 4.05%
inhibition [2]: 4.06%
inhibition [3]: 0.76%

C=CCN1CCC(N(Cc2cccc(Oc3ccccc3)c2)C(=O)C(c2ccccc2)c2ccccc2)CC1
inhibition [1]: -1.05%
inhibition [2]: -2.14%
inhibition [3]: -2.94%

Cc1[nH]c(C)c(-c2ccc(-c3cccc(Cl)c3)nc2)c(=O)c1Br
inhibition [1]: 0%
inhibition [2]: 1.07%
inhibition [3]: 0.63%

CC1(CCCCN2CCC(c3c[nH]c4cnccc34)CC2)C(=O)Nc2cccc(Cl)c21 (configuration not stated)
inhibition [1]: 0.37%
inhibition [2]: 0.54%
inhibition [3]: 1.21%

Clc1cccc(-c2nc(Nc3ccnc(-c4ccc(CN5CCOCC5)cc4)c3)c3ccccc3n2)c1
inhibition [1]: 4.42%
inhibition [2]: 3.91%
inhibition [3]: 3.58%

CCN(CC)CCCN(CCCN(CC)CC)c1cc(C)nc(Nc2ccc(Cl)cc2)n1
inhibition [1]: 2.61%
inhibition [2]: 0.88%
inhibition [3]: 0.26%

Cc1cccc(Nc2nc3nonc3nc2Nc2cccc(Cl)c2Cl)c1C
inhibition [1]: 9.75%
inhibition [2]: 7.64%
inhibition [3]: 7.5%

CC(C)(C)OC(=O)[C@H](CC(N)=O)NC(=O)c1ccc(-c2ccc(-c3nc4cc(C(F)(F)F)ccc4[nH]3)s2)cc1
inhibition [1]: 5.01%
inhibition [2]: 3.22%
inhibition [3]: 1.57%

CCN(CCCN1CCCCC1)c1cc(C)nc(Nc2ccc(C)c(F)c2)n1
inhibition [1]: 5.07%
inhibition [2]: 5.06%
inhibition [3]: 6.2%

Nc1nc(N)c2c(ccc3c2ncn3Cc2ccccc2)n1
inhibition [1]: 12.9%
inhibition [2]: 13.7%
inhibition [3]: 10.5%

O=C(NC1CC1)c1cnc(N2CCC(c3ccccc3)CC2)c(Cl)c1
inhibition [1]: 2.86%
inhibition [2]: 6.43%
inhibition [3]: 3.1%

Cc1cc2nc(-c3ccc(C(=O)NCc4ccc(Cl)c(Cl)c4)cc3)[nH]c2cc1C
inhibition [1]: 4.77%
inhibition [2]: 4.64%
inhibition [3]: 2.9%

CC(C)C(C(=O)n1cc2c(ccc3nc(N)nc(N)c32)n1)C(C)C
inhibition [1]: 8.32%
inhibition [2]: 11%
inhibition [3]: 3.51%

O=C(NCc1cccc(F)c1)Nc1ccc(-c2cccc(-c3nc4ccccc4[nH]3)c2)cc1
inhibition [1]: 2.57%
inhibition [2]: 4.32%
inhibition [3]: -0.32%

CNC(=N)c1ccc(NC(=O)Nc2ccc(C(=N)NC)cc2)cc1
inhibition [1]: 4.64%
inhibition [2]: 1.88%
inhibition [3]: 3.62%

Cc1ccc(S(C)(=O)=O)cc1/C=C/C(=O)O
inhibition [1]: 9.4%
inhibition [2]: 8.46%
inhibition [3]: 10.4%

O=C(NC1CC1)c1ccc(N2CCC(c3ccccc3)CC2)nc1
inhibition [1]: 5.99%
inhibition [2]: 5.01%
inhibition [3]: 3.25%

CCc1c[nH]c2c(N3CCCS3(=O)=O)cc(C(=O)N[C@@H](Cc3ccccc3)[C@H](O)CNC(C)(C)c3cccc(C(F)(F)F)c3)cc12
inhibition [1]: -0.71%
inhibition [2]: 0.86%
inhibition [3]: 0.6%

O=C(Nc1ccsc1)Nc1cccc(-c2cccc(-c3nc4cc(F)ccc4[nH]3)c2)c1
inhibition [1]: 2.33%
inhibition [2]: 2.8%
inhibition [3]: -5.19%

CC(=O)Nc1nc(C(=O)Nc2cccc(-c3cccc(-c4nc5cccc(C)c5[nH]4)c3)c2)cs1
inhibition [1]: 6.67%
inhibition [2]: 1.89%
inhibition [3]: 14.6%
